The list is not random: actives were taken first. Their share in the collection is about 10%.
G9a inh = blocks human histone lysine methyltransferase G9a. Q96KQ7. G9a H3K9 monomethylation, AlphaScreen, 2 h. Potency, µM (series often up to 102 µM), actives largely listed as inhibitors. 350,000 tested, 8.8% active. AID 504332; note: nearly all actives have a fitted effect of over 75% in size
Target sequence (Q96KQ7 913-1193 limits assumed): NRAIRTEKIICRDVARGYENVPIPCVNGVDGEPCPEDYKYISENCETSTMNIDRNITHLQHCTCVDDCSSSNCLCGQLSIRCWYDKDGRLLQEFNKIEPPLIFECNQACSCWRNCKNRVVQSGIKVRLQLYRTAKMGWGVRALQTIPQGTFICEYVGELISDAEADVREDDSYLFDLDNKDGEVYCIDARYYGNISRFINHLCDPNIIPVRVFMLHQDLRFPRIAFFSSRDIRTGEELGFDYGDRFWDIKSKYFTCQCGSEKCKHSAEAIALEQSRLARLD
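G9a (20 nM) preincubated 15 min RT with compounds, then 500 nM biotinylated H3K9 peptide and 20 uM SAM added; 2 h RT reaction. Monomethyl-H3K9 product detected by AlphaScreen with anti-H3K9me1 antibody, streptavidin donor and anti-rabbit IgG acceptor beads.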
VDR inh = vitamin D3 receptor (human) inhibition; 400,000 tested, 0.93% active; Potency, µM, actives largely listed as inhibitors; P11473; AID 504847; VDR-SRC2-3 peptide fluorescence polarization, 2 h
Target sequence (P11473 whole entry, looked up): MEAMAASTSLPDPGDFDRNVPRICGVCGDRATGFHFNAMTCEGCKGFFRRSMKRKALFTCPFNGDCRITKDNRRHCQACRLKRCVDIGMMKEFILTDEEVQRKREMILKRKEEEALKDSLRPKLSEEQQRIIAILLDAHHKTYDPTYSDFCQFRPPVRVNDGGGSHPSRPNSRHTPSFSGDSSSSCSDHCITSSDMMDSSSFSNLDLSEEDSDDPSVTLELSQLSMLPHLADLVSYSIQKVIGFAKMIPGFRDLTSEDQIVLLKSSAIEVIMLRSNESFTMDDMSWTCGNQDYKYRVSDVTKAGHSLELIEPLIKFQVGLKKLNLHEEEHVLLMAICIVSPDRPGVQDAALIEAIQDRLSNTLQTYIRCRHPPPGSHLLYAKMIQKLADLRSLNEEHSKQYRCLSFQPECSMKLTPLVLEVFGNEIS
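After 23 nl compound addition and a short centrifugation, plates sat for 2 hours at ambient temperature; polarization of fluorescence then indicated loss of VDR binding to peptide SRC2-3.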
MmCpn inh = M. maripaludis TRiC chaperonin inhibition; purified Mm-Cpn ATPase, ADP Transcreener TR-FRET; Potency, µM (titrated, usually from 76.9 µM), actives largely listed as inhibitors; 330,000 tested, 0.031% active; AID 504842; note: nearly all actives have a fitted effect of over 80% in size
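ATPase turnover read by TR-FRET ADP competition (Eu cryptate antibody/ADP-d2, 665/590 nm): 10uM ATP final, 25nM Mm-CPN final, 30 min 37degC after 10-min compound preincubation, pH 7.4 Tris/KCl/MgCl2/DTT buffer.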
CCT chaperon mod = modulators of cytosolic chaperonin (CCT/TRiC) activity; purified chaperonin ATPase assay, HTRF ADP detection, 30 min; activity change, % (no concentration beside the values), hits read low; 360,000 tested, 0.3% active; AID 651819; in the data active = activity change below about -30%
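TRiC (40 or 20 nM final, by batch activity) in 30 mM Tris pH 7.4, 100 mM KCl, 5 mM MgCl2, 1 mM DTT was treated with compound at 76 uM single dose, then 10 uM ATP, 30 min at 37 °C. ADP was read by HTRF Transcreener.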
Sfp inh = inhibitors of Bacillus subtilis Sfp phosphopantetheinyl transferase; AID 1490; Potency, µM, hits mostly inhibitors; Biochemical Sfp PPTase activity, qHTS; 310,000 tested, 3.5% active;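 note: the enzyme is Sfp with the accession as filed and its product quenches rhodamine fluorescence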
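Step 1, compound plus 15 nM Sfp-PPTase, 15 min, room temperature. Step 2, add rhodamine-CoA (5 uM) and BHQ-2-YbbR (12.5 uM). Step 3, read 525/598 nm fluorescence at 0 and 30 min.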
PLK1 PBD inh = inhibitors of human PLK1 polo-box domain binding | Plk1 PBD binding of FITC phosphopeptide, fluorescence polarization | Potency, µM, actives largely listed as inhibitors | 360,000 tested, 2.8% active | AID 720504; note: series mostly up to about 57 µM; nearly all actives have a fitted effect of over 65% in size
Large screens that a line does not name were inactive. Unless noted, calls come from the whole dose curve; as a rule, active = well fitted curve in the direction sought with a large enough effect; inconclusive = small, poorly fitted or top-dose-only effect, or another doubt; inactive = no such curve, though single readings can be large; an effect the other way counts as inactive or inconclusive.

Cc1ccc(C)n1-c1sc2c(c1C(=O)O)CCCC2	G9a inh 45µM, PLK1 PBD inh 17µM
Nc1c(C(=O)NC2CCCC2)c2nc3ccccc3nc2n1/N=C/c1ccco1	none
CSc1nc(-c2ccco2)nn1C(=O)c1ccc(Cl)cc1	G9a inh 79.4µM (no result: VDR inh, CCT chaperon mod, PLK1 PBD inh)
Cc1ccc2c(c1)c(-c1ccccc1)nc1nnnn12	PLK1 PBD inh 24µM
Clc1cccc(-c2ccc(CNCCSc3nnnn3-c3ccccc3)o2)c1	G9a inh inconclusive (no result: MmCpn inh, CCT chaperon mod, Sfp inh, PLK1 PBD inh)
Cc1sc2ncnc(NCc3ccccc3)c2c1C	none
CCOc1ccc(CNS(=O)(=O)c2ccc(-c3cc(C(F)(F)F)on3)s2)cc1	none (no result: MmCpn inh, CCT chaperon mod, Sfp inh, PLK1 PBD inh)
COc1ccc(NC(=S)N2CCC(N(C)CC3CCCO3)CC2)cc1Cl (stereo unspecified)	Sfp inh 40µM, PLK1 PBD inh inconclusive
Cc1ccc(Nc2nnns2)cc1C	G9a inh inconclusive, VDR inh 45µM, Sfp inh 22µM, PLK1 PBD inh 27µM
COc1cc2ccccc2cc1C(=O)Nc1ccc2oc(-c3cccc(C)c3)nc2c1	none (no result: MmCpn inh, CCT chaperon mod, Sfp inh, PLK1 PBD inh)
CC1CCCN(C(=O)COc2ccc(Nc3ccccc3)cc2)C1 (stereo unspecified)	G9a inh 40µM
COc1cc(Br)c(CNc2cc(C)ccc2C)cc1OC	G9a inh 28µM, Sfp inh inconclusive
CCN(CC)C(=O)Cn1cc(C(=O)C(=O)N2CCN(c3ccc([N+](=O)[O-])cc3)CC2)c2ccccc21	none
CCC(C)NCCCCOc1ccc(C)cc1[N+](=O)[O-] (stereo unspecified)	Sfp inh inconclusive
COc1ccc([C@@H](C)C(=O)c2ccc(O)cc2O)cc1	none (no result: G9a inh, MmCpn inh, CCT chaperon mod, PLK1 PBD inh)
COC(=O)N1CCC[C@@]2(CCN(C(=O)Nc3ccccc3)C2)C1	none (no result: MmCpn inh, CCT chaperon mod, PLK1 PBD inh)
C[C@H](CO)N1C[C@H](C)[C@@H](CN(C)C(=O)Nc2ccc(C(F)(F)F)cc2)Oc2c(cccc2N(C)C)C1=O	MmCpn inh 3.98µM (no result: G9a inh, Sfp inh)
CCCCOC(=O)Nc1sc2c(c1C(=O)OC)CCC2	G9a inh inconclusive, Sfp inh 50.1µM
CC(=O)c1ccc(NC(=O)COC(=O)c2ccccc2Nc2ccccc2)cc1	VDR inh inconclusive, PLK1 PBD inh 27µM
COc1ccc(CN2CCN(C(=O)c3cccs3)CC2)cc1Br	G9a inh 35.5µM, Sfp inh inconclusive
O=C(CNCC1CCCO1)N1CCCCCC1 (stereo unspecified)	G9a inh 25µM, Sfp inh inconclusive
O=C(O)CC1COc2ccccc2N1S(=O)(=O)c1ccc(Br)cc1 (stereo unspecified)	none
N#Cc1nc(-c2ccc(OCc3ccccc3)cc2)oc1NCCCn1ccnc1	G9a inh inconclusive, Sfp inh inconclusive
Fc1ccc(-c2csc(N3CCSCC3)n2)cc1	none
Nc1c(C(=O)NCc2ccc3c(c2)OCO3)c2nc3ccccc3nc2n1CCCN1CCOCC1	Sfp inh inconclusive
COc1ccc(NC(=S)N(C(C)C)C2CCN(C(C)C)CC2)cc1Cl	G9a inh 45µM, Sfp inh inconclusive (no result: VDR inh, CCT chaperon mod, PLK1 PBD inh)
COc1ccc(CNCCCC(=O)Nc2c(Cl)ccc(C)c2Cl)cc1OC	G9a inh 3.16µM, CCT chaperon mod -48.0
CC(C)Sc1nc2c(c(=O)[nH]c(=O)n2C)n1Cc1ccccc1	none
COc1ccccc1N1CCN(C(=O)c2cc3c(=O)oc4ccc(C)cc4c3s2)CC1	none (no result: MmCpn inh, CCT chaperon mod, Sfp inh, PLK1 PBD inh)
Cc1cccc(Nc2nc(-c3ccccc3)c3cc(C)ccc3n2)c1	none (no result: MmCpn inh, CCT chaperon mod, Sfp inh, PLK1 PBD inh)
COC(=O)CSc1nc2sc3c(c2c(=O)n1-c1ccccc1C)CC(C)(C)OC3	none (no result: MmCpn inh, CCT chaperon mod, Sfp inh, PLK1 PBD inh)
Cc1ccc(NC(=O)N(C2=NCC(C)S2)c2ccccc2)cc1 (stereo unspecified)	none (no result: G9a inh, MmCpn inh, Sfp inh)
N#CCCN/N=C(/Cc1nc2ccccc2[nH]1)c1ccc(Cl)cc1	G9a inh inconclusive (no result: VDR inh, CCT chaperon mod, PLK1 PBD inh)
O=C(Nc1cccc(Cl)c1)N1CCSc2ccccc21	none (no result: MmCpn inh, CCT chaperon mod, Sfp inh, PLK1 PBD inh)
CCOc1ccccc1NC(=O)C1CCN(S(=O)(=O)c2c(C)noc2/C=C/c2ccc(C)cc2)CC1	none (no result: MmCpn inh, CCT chaperon mod, Sfp inh, PLK1 PBD inh)
C#CCn1c(=NC(=O)c2cc(Cl)sc2Cl)sc2cc(S(N)(=O)=O)ccc21	G9a inh inconclusive, MmCpn inh 50µM
CNc1cc(-c2ccccc2C)ncn1	VDR inh 50µM, Sfp inh 79µM (no result: MmCpn inh, CCT chaperon mod, PLK1 PBD inh)
COc1cccc(NC(=O)C(C)(C)C)c1	G9a inh 3.16µM (no result: Sfp inh)
CSc1ccc(CNC(=O)Cn2ccc3cc(S(=O)(=O)N4CCCC4)ccc32)cc1	none (no result: MmCpn inh, CCT chaperon mod, Sfp inh, PLK1 PBD inh)
COc1cccc(Cn2nnc(C(=O)NCc3ccc(Cl)cc3Cl)c2N)c1	none (no result: MmCpn inh, CCT chaperon mod, Sfp inh, PLK1 PBD inh)
COc1ccc(NC(=O)C2C3C=CC(O3)C2C(=O)O)cc1 (stereo unspecified)	G9a inh 40µM
COc1ccccc1N1CCN(CCOc2c(OC)cccc2OC)CC1	G9a inh 40µM, PLK1 PBD inh inconclusive
O=C(/C=C/c1ccc(-c2ccc(F)cc2)o1)N1CCCC1	G9a inh 45µM
COc1ccc(C2CC(=O)N3CN(c4ccc(C)c(Cl)c4)CSC3=C2C#N)cc1 (stereo unspecified)	G9a inh 2.2µM, VDR inh 32µM, Sfp inh 2.8µM, PLK1 PBD inh 24µM
O=C(NCc1ccc2c(c1)CCN2C(=O)c1ccncc1)c1ccccc1Cl	none (no result: MmCpn inh, CCT chaperon mod, Sfp inh, PLK1 PBD inh)
COc1ccccc1Cn1c(=S)[nH]c2cc(C(=O)NCCN3CCOCC3)ccc2c1=O	G9a inh inconclusive
Cc1cc2cc(C(c3nnnn3Cc3ccco3)N3CCc4ccccc43)c(=O)[nH]c2cc1C (stereo unspecified)	G9a inh 11µM, MmCpn inh inconclusive, Sfp inh 10µM
COc1ccc(C2/C(=C(\O)c3ccc4c(c3)OCCO4)C(=O)C(=O)N2c2nc(C)c(C(C)=O)s2)cc1 (stereo unspecified)	G9a inh 45µM, Sfp inh 45µM
Cc1ccc(N/N=C(\Cc2nc3ccccc3[nH]2)c2ccccc2)cc1	G9a inh 7.1µM, VDR inh inconclusive, PLK1 PBD inh inconclusive
C=CCC1(C)OC=Cc2nc3cc(Cl)c(Cl)cc3nc21 (stereo unspecified)	none (no result: G9a inh, VDR inh, MmCpn inh, CCT chaperon mod, PLK1 PBD inh)

Source: PubChem (National Center for Advancing Translational Sciences (NCATS))
